# Laboratory results taken from the supplement of paper PMC8728848.
# The sample as a whole holds a higher share of the strongest signals than the screen did.
# B1: Mermaid2 (Stilbonema majum) (protein)
# chain: MGSSHHHHHHSSGLVPRGSHMAASGWLRSPQGTVVKLYRRSLSWSKADEFCKDVDGRLVVDRTADMHLFLIKNVLKEKKSRVWVGLRRTAPHSRTWIWSDGTRQNEDDLNTNLWLRDEPNDAAGEEECALFMYSPWEKAWGLNDYLCRGGCRSYQFICEKGIR
# Assays:
# Test in all cases: glycan array binding signal (z-score within array); higher = stronger binding
# Conditions in all cases: glycan notation: IUPAC condensed, linker removed
# [1] = target: Fuc(a1-2)Gal(b1-3)GlcNAc(b1-3)[Neu5Ac(a2-6)Gal(b1-4)GlcNAc(b1-6)]Gal(b1-4)Glc
# Procedure, shortened: (§1)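 The Consortium for Functional Glycomics database supplied 3228 glycan arrays, of which those lacking an available protein sequence were dropped. The binding signal, a within-array Z-score, was averaged across arrays of the same protein sequence and across linkers. Negative scores can be read as non-binding.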
# [2] = target: Fuc(a1-2)Gal(b1-4)GlcNAc(b1-2)Man
# Procedure, shortened: as §1
# [3] = target: Fuc(a1-2)Gal(b1-4)GlcNAc(b1-3)Gal(b1-4)GlcNAc
# Procedure, shortened: as §1
# [4] = target: Fuc(a1-2)Gal(b1-4)[Fuc(a1-3)]GlcNAc
# Procedure, shortened: as §1
# [5] = target: Fuc(a1-2)Gal6S(b1-3)GlcNAc
# Procedure, shortened: as §1
# [6] = target: Fuc(a1-2)Gal6S(b1-3)GlcNAc6S
# Procedure, shortened: as §1
# [7] = target: Fuc(a1-2)[Gal(a1-3)]Gal(b1-4)Glc
# Procedure, shortened: as §1
# [8] = target: Fuc(a1-2)[Gal(a1-3)]Gal(b1-4)GlcNAc(b1-3)[Fuc(a1-2)[Gal(a1-3)]Gal(b1-4)GlcNAc(b1-6)]GalNAc
# Procedure, shortened: as §1
# [9] = target: Fuc(a1-2)[GalNAc(a1-3)]Gal(b1-4)GlcNAc(b1-3)Gal(b1-4)GlcNAc
# Procedure, shortened: as §1
# [10] = target: Fuc(a1-2)[GalNAc(b1-3)]Gal
# Procedure, shortened: as §1
# [11] = target: Fuc(a1-3)[Gal(b1-4)]GlcNAc(b1-3)Gal(b1-3)[Fuc(a1-4)]GlcNAc
# Procedure, shortened: as §1
# [12] = target: Gal(b1-2)Gal
# Procedure, shortened: as §1
# [13] = target: Gal(b1-3)GalNAc(a1-3)[Fuc(a1-2)]Gal(b1-4)Glc
# Procedure, shortened: as §1
# [14] = target: Gal(b1-3)GlcNAc(b1-3)Gal(b1-4)GlcNAc(b1-3)Gal(b1-4)GlcNAc(b1-2)[Gal(b1-3)GlcNAc(b1-3)Gal(b1-4)GlcNAc(b1-3)Gal(b1-4)GlcNAc(b1-6)]Man(a1-6)[Gal(b1-3)GlcNAc(b1-3)Gal(b1-4)GlcNAc(b1-3)Gal(b1-4)GlcNAc(b1-2)Man(a1-3)]Man(b1-4)GlcNAc(b1-4)[Fuc(a1-6)]GlcNAc
# Procedure, shortened: as §1
# [15] = target: Gal(b1-3)GlcNAc(b1-3)Gal(b1-4)[Fuc(a1-3)]GlcNAc
# Procedure, shortened: as §1
# [16] = target: Gal(b1-3)[Fuc(a1-4)]GlcNAc(b1-3)Gal(b1-4)[Fuc(a1-3)]GlcNAc
# Procedure, shortened: as §1
# [17] = target: Gal(b1-4)Gal
# Procedure, shortened: as §1
# [18] = target: Gal(b1-4)GalNAc(b1-3)[Fuc(a1-2)]Gal(b1-4)GlcNAc
# Procedure, shortened: as §1
# [19] = target: Gal(b1-4)Glc
# Procedure, shortened: as §1
# [20] = target: Gal(b1-4)GlcNAc(b1-2)Man
# Procedure, shortened: as §1
# [21] = target: Gal(b1-4)GlcNAc(b1-2)Man(a1-3)[Gal(b1-4)GlcNAc(b1-2)Man(a1-6)][Gal(b1-4)GlcNAc(b1-4)]Man(b1-4)GlcNAc(b1-4)[Fuc(a1-6)]GlcNAc
# Procedure, shortened: as §1
# [22] = target: Gal(b1-4)GlcNAc(b1-2)Man(a1-3)[Man(a1-6)]Man(b1-4)GlcNAc(b1-4)GlcNAc
# Procedure, shortened: as §1
# [23] = target: Gal(b1-4)GlcNAc(b1-2)[Gal(b1-4)GlcNAc(b1-4)]Man(a1-3)[Gal(b1-4)GlcNAc(b1-2)Man(a1-6)]Man(b1-4)GlcNAc(b1-4)GlcNAc
# Procedure, shortened: as §1
# [24] = target: Gal(b1-4)GlcNAc(b1-2)[Gal(b1-4)GlcNAc(b1-4)]Man(a1-3)[GlcNAc(b1-4)][Gal(b1-4)GlcNAc(b1-2)[Gal(b1-4)GlcNAc(b1-6)]Man(a1-6)]Man(b1-4)GlcNAc(b1-4)GlcNAc
# Procedure, shortened: as §1
# [25] = target: Gal(b1-4)GlcNAc(b1-3)Gal(b1-4)GlcNAc(b1-2)Man(a1-3)[Gal(b1-4)GlcNAc(b1-3)Gal(b1-4)GlcNAc(b1-2)Man(a1-6)]Man(b1-4)GlcNAc(b1-4)[Fuc(a1-6)]GlcNAc
# Procedure, shortened: as §1
# [26] = target: Gal(b1-4)GlcNAc(b1-3)Gal(b1-4)GlcNAc(b1-2)[Gal(b1-4)GlcNAc(b1-3)Gal(b1-4)GlcNAc(b1-6)]Man(a1-6)[Gal(b1-4)GlcNAc(b1-3)Gal(b1-4)GlcNAc(b1-2)Man(a1-3)]Man(b1-4)GlcNAc(b1-4)GlcNAc
# Procedure, shortened: as §1
# [27] = target: Gal(b1-4)GlcNAc(b1-3)Gal(b1-4)GlcNAc(b1-3)Gal(b1-4)GlcNAc
# Procedure, shortened: as §1
# [28] = target: Gal(b1-4)GlcNAc(b1-6)GalNAc
# Procedure, shortened: as §1
# [29] = target: Gal6S(b1-4)GlcNAc6S
# Procedure, shortened: as §1
# [30] = target: GalNAc(b1-4)GlcNAc6S
# Procedure, shortened: as §1
# [31] = target: GlcNAc(b1-2)Man(a1-3)[GlcNAc(b1-2)Man(a1-6)]Man(b1-4)GlcNAc(b1-4)[Fuc(a1-6)]GlcNAc
# Procedure, shortened: as §1
# [32] = target: GlcNAc(b1-2)[GlcNAc(b1-6)]Man(a1-6)[GlcNAc(b1-2)Man(a1-3)]Man(b1-4)GlcNAc(b1-4)GlcNAc
# Procedure, shortened: as §1
# [33] = target: GlcNAc(b1-2)[GlcNAc(b1-6)]Man(a1-6)[GlcNAc(b1-2)Man(a1-3)]Man(b1-4)GlcNAc(b1-4)[Fuc(a1-6)]GlcNAc
# Procedure, shortened: as §1
# [34] = target: GlcNAc(b1-3)Gal(b1-4)GlcNAc(b1-3)Gal(b1-4)GlcNAc
# Procedure, shortened: as §1
# [35] = target: GlcNAc(b1-3)Gal(b1-4)GlcNAc(b1-3)Gal(b1-4)GlcNAc(b1-2)[GlcNAc(b1-3)Gal(b1-4)GlcNAc(b1-3)Gal(b1-4)GlcNAc(b1-6)]Man(a1-6)[GlcNAc(b1-3)Gal(b1-4)GlcNAc(b1-3)Gal(b1-4)GlcNAc(b1-2)Man(a1-3)]Man(b1-4)GlcNAc(b1-4)[Fuc(a1-6)]GlcNAc
# Procedure, shortened: as §1
# [36] = target: GlcNAc(b1-3)Gal(b1-4)GlcNAc(b1-3)Gal(b1-4)GlcNAc(b1-3)Gal(b1-4)GlcNAc(b1-2)Man(a1-3)[GlcNAc(b1-3)Gal(b1-4)GlcNAc(b1-3)Gal(b1-4)GlcNAc(b1-3)Gal(b1-4)GlcNAc(b1-2)Man(a1-6)]Man(b1-4)GlcNAc(b1-4)GlcNAc
# Procedure, shortened: as §1
# [37] = target: GlcNAc(b1-3)Gal(b1-4)GlcNAc(b1-6)[GlcNAc(b1-3)]Gal(b1-4)GlcNAc
# Procedure, shortened: as §1
# [38] = target: GlcNAc(b1-4)GlcNAc(b1-4)GlcNAc
# Procedure, shortened: as §1
# [39] = target: Man(a1-2)Man(a1-6)[Man(a1-3)]Man(a1-6)[Man(a1-2)Man(a1-2)Man(a1-3)]Man(b1-4)GlcNAc(b1-4)GlcNAc
# Procedure, shortened: as §1
# [40] = target: Man(a1-3)[Man(a1-6)]Man(a1-6)[Man(a1-2)Man(a1-3)]Man(b1-4)GlcNAc(b1-4)GlcNAc
# Procedure, shortened: as §1
# [41] = target: Man(b1-4)GlcNAc
# Procedure, shortened: as §1
# [42] = target: Neu5Ac(a2-3)Gal(b1-3)GlcNAc(b1-2)Man
# Procedure, shortened: as §1
# [43] = target: Neu5Ac(a2-3)Gal(b1-3)[Fuc(a1-4)]GlcNAc
# Procedure, shortened: as §1
# [44] = target: Neu5Ac(a2-3)Gal(b1-3)[Fuc(a1-4)]GlcNAc(b1-3)Gal(b1-4)[Fuc(a1-3)]GlcNAc
# Procedure, shortened: as §1
# [45] = target: Neu5Ac(a2-3)Gal(b1-4)GlcNAc(b1-3)Gal
# Procedure, shortened: as §1
# [46] = target: Neu5Ac(a2-3)Gal(b1-4)GlcNAc(b1-6)[Gal(b1-3)]GalNAc
# Procedure, shortened: as §1
# [47] = target: Neu5Ac(a2-6)Gal(b1-4)Glc
# Procedure, shortened: as §1
# [48] = target: Neu5Ac(a2-6)Gal(b1-4)GlcNAc(b1-2)Man(a1-3)[Man(a1-6)]Man(b1-4)GlcNAc(b1-4)GlcNAc
# Procedure, shortened: as §1
# [49] = target: Neu5Ac(a2-6)Gal(b1-4)GlcNAc(b1-2)Man(a1-6)[Gal(b1-4)GlcNAc(b1-2)Man(a1-3)]Man(b1-4)GlcNAc(b1-4)GlcNAc
# Procedure, shortened: as §1
# [50] = target: Neu5Ac(a2-6)Gal(b1-4)GlcNAc(b1-3)Gal(b1-4)GlcNAc
# Procedure, shortened: as §1
# [51] = target: Neu5Ac(a2-6)Gal(b1-4)GlcNAc(b1-3)Gal(b1-4)GlcNAc(b1-3)GalNAc
# Procedure, shortened: as §1
# [52] = target: Neu5Ac(a2-8)Neu5Ac(a2-3)Gal(b1-3)GalNAc(b1-4)[Neu5Ac(a2-3)]Gal(b1-4)Glc
# Procedure, shortened: as §1
# [53] = target: Neu5Ac9Ac(a2-3)Gal(b1-4)GlcNAc
# Procedure, shortened: as §1
# [54] = target: Neu5Gc(a2-3)Gal(b1-3)GlcNAc
# Procedure, shortened: as §1
# [55] = target: Neu5Gc(a2-3)Gal(b1-4)GlcNAc(b1-3)Gal(b1-4)GlcNAc(b1-2)Man(a1-3)[Neu5Gc(a2-3)Gal(b1-4)GlcNAc(b1-3)Gal(b1-4)GlcNAc(b1-2)Man(a1-6)]Man(b1-4)GlcNAc(b1-4)GlcNAc
# Procedure, shortened: as §1
# [56] = target: Neu5Gc(a2-3)Gal(b1-4)[Fuc(a1-3)]GlcNAc
# Procedure, shortened: as §1
binder,measurement,setting,value
B1,glycan array binding signal (z-score),[1],0.333
same,glycan array binding signal (z-score),[2],1.76
same,glycan array binding signal (z-score),[3],-0.575
same,glycan array binding signal (z-score),[4],0.558
same,glycan array binding signal (z-score),[5],-0.388
same,glycan array binding signal (z-score),[6],4.48
same,glycan array binding signal (z-score),[7],-0.23
same,glycan array binding signal (z-score),[8],-0.477
same,glycan array binding signal (z-score),[9],-0.302
same,glycan array binding signal (z-score),[10],-0.551
same,glycan array binding signal (z-score),[11],-0.144
same,glycan array binding signal (z-score),[12],-0.539
same,glycan array binding signal (z-score),[13],3.31
same,glycan array binding signal (z-score),[14],4.69
same,glycan array binding signal (z-score),[15],-0.471
same,glycan array binding signal (z-score),[16],-0.152
same,glycan array binding signal (z-score),[17],6.71
same,glycan array binding signal (z-score),[18],0.467
same,glycan array binding signal (z-score),[19],-0.205
same,glycan array binding signal (z-score),[20],1.07
same,glycan array binding signal (z-score),[21],-0.652
same,glycan array binding signal (z-score),[22],3.75
same,glycan array binding signal (z-score),[23],0.034
same,glycan array binding signal (z-score),[24],-0.17
same,glycan array binding signal (z-score),[25],-0.278
same,glycan array binding signal (z-score),[26],5.21
same,glycan array binding signal (z-score),[27],0.308
same,glycan array binding signal (z-score),[28],-0.317
same,glycan array binding signal (z-score),[29],-0.12
same,glycan array binding signal (z-score),[30],4.64
same,glycan array binding signal (z-score),[31],0.316
same,glycan array binding signal (z-score),[32],-0.776
same,glycan array binding signal (z-score),[33],-0.217
same,glycan array binding signal (z-score),[34],-0.357
same,glycan array binding signal (z-score),[35],0.522
same,glycan array binding signal (z-score),[36],-0.346
same,glycan array binding signal (z-score),[37],-0.719
same,glycan array binding signal (z-score),[38],0.454
same,glycan array binding signal (z-score),[39],-0.4
same,glycan array binding signal (z-score),[40],0.111
same,glycan array binding signal (z-score),[41],5.41
same,glycan array binding signal (z-score),[42],-0.619
same,glycan array binding signal (z-score),[43],-0.173
same,glycan array binding signal (z-score),[44],3.06
same,glycan array binding signal (z-score),[45],-0.777
same,glycan array binding signal (z-score),[46],6.1
same,glycan array binding signal (z-score),[47],-0.397
same,glycan array binding signal (z-score),[48],-0.03
same,glycan array binding signal (z-score),[49],-0.551
same,glycan array binding signal (z-score),[50],-0.49
same,glycan array binding signal (z-score),[51],-0.709
same,glycan array binding signal (z-score),[52],-0.435
same,glycan array binding signal (z-score),[53],-0.505
same,glycan array binding signal (z-score),[54],-0.34
same,glycan array binding signal (z-score),[55],-0.883
same,glycan array binding signal (z-score),[56],3.71
